# In PubChem BioAssay (Tox21):
# Records with an inconclusive call do not appear. Entries that show only a call come without a potency. Calls of active or inactive are those of the source. Unless noted, calls follow the shape of the full dose curve.
# Key:
# [1] = Nuclear factor erythroid 2-related factor 2/antioxidant responsive element (Nrf2/ARE) small molecule agonists: qHTS cell viability counter screen in human keratinocytes (AID 1919968; active = well fitted curve in the direction sought with a large enough effect in the repeat runs; an effect the other way counts as inactive or inconclusive; also: nearly all actives have a fitted effect of over 55% in size; also: potency is read from the fitted curve at half-maximal effect)
# How it was run: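 CellTiter-Fluor fluorescence, read 1 h after reagent, gave viability in the same wells as the ARE-luciferase assay. KeratinoSens cells (1,500/well) had 23 h compound exposure at 37 C/5% CO2 following 5 h plating.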
# [2] = Nuclear factor erythroid 2-related factor 2/antioxidant responsive element (Nrf2/ARE) small molecule agonists: luciferase reporter gene qHTS assay in human keratinocytes (AID 1919969); also: nearly all actives have a fitted effect of over 35% in size; also: potency is read from the fitted curve at half-maximal effect
# [3] = target: Gonadotropin-releasing hormone receptor (Homo sapiens) (UniProt P30968); experiment: Human gonadotropin-releasing hormone receptor (GnRHR) small molecule agonists, calcium flux assay in GnRHR-HEK293 cells (AID 1920063); also: nearly all actives have a fitted effect of over 35% in size
# Sequence of Gonadotropin-releasing hormone receptor (Homo sapiens) (P30968 whole entry, looked up): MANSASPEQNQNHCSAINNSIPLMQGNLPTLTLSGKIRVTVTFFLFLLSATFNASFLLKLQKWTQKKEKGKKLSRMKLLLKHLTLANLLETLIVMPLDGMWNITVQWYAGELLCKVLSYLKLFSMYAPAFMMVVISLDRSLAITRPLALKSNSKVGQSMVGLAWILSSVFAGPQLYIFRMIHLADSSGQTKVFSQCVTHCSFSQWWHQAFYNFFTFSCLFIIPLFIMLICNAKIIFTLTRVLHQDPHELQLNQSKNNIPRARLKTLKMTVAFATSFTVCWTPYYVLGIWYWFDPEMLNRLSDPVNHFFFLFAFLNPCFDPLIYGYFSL
# How it was run: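 Agonist mode: compounds at 15 concentrations, in triplicate, went onto calcium dye-loaded GnRHR-HEK293 cells. Intracellular calcium was then followed as 480/540 nm fluorescence at 1 s intervals over 3 min.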
# [4] = target: KiSS-1 receptor (Homo sapiens) (UniProt Q969F8); experiment: Human kisspeptin (KISS1R) small molecule agonists, calcium flux assay in KISS1R-HEK293 cells (AID 1920064; active = well fitted curve in the direction sought with a large enough effect in the repeat runs; an effect the other way counts as inactive or inconclusive)
# Sequence of KiSS-1 receptor (Homo sapiens) (Q969F8 whole entry, looked up): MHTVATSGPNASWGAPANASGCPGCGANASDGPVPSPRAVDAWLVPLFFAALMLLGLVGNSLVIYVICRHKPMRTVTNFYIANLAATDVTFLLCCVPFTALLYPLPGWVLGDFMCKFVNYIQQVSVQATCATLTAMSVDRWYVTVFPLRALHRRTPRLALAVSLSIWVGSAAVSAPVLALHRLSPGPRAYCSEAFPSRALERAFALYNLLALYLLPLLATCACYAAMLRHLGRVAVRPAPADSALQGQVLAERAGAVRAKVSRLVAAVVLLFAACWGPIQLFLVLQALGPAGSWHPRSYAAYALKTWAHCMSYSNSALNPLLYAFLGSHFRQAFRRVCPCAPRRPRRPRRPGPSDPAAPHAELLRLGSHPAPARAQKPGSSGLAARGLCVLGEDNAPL
# How it was run: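 Agonist mode: intracellular calcium rise tracked at 1 s intervals over 3 min (480/540 nm) immediately after compound addition to dye-loaded KISS1R-HEK293 stable cells. Each compound tested at 15 concentrations in triplicate.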
# [5] = G protein-coupled receptor (GPCR) small molecule agonists, calcium flux assay: HEK293 wild type cell line counter screen (AID 1920065)
# How it was run: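 Calcium flux counter screen: compound added in agonist mode at 15 concentrations in triplicate to dye-loaded parental HEK293 cells. Fluorescence (480/540) read kinetically for 3 min; ATP served as positive control.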
# [6] = p53 small molecule agonists, cell-based qHTS assay with human liver microsomes (AID 1963577);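 also: p53 response element beta-lactamase reporter cells with liver microsomes plus NADPH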
# How it was run: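 Metabolically competent format: test substances, human liver microsomes and NADPH (both 0.5 mg/mL final) incubated with p53RE-bla cells 16 h at 37 C. Beta-lactamase reporter signal then quantified by fluorescence.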
# [7] = p53 small molecule agonists, cell-based qHTS assay with rat liver microsomes (AID 1963578)
# How it was run: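 Each plate received p53RE-bla cells, then compound, then rat liver microsomes and NADPH (both 0.5 mg/mL final). Plates were held 16 h at 37 C, and beta-lactamase activity was detected with LiveBLAzer over 2 h.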
# [8] = p53 small molecule agonists, cell-based qHTS assay with human liver microsomes: qHTS cell viability counter screen (AID 1963579); also: nearly all actives have a fitted effect of over 45% in size; also: potency is read from the fitted curve at half-maximal effect
# How it was run: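 Tox21 library compounds, delivered from DMSO stocks, were tested on p53RE-bla cells together with 0.5 mg/mL human liver microsomes and 0.5 mg/mL NADPH (final) over 16 h at 37 C; CellTiter-Glo luminescence served as the cytotoxicity measure.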
# [9] = p53 small molecule agonists, cell-based qHTS assay with rat liver microsomes: qHTS cell viability counter screen (AID 1963580); also: nearly all actives have a fitted effect of over 45% in size; also: potency is read from the fitted curve at half-maximal effect
# How it was run: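 Counter screen for cytotoxicity under metabolic activation: rat liver microsomes and NADPH, 0.5 mg/mL final each, added with compounds to p53RE-bla HCT-116 cells; 16 h at 37 C, then ATP luminescence read.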
# [10] = p53 small molecule agonists, cell-based qHTS assay: qHTS cell viability counter screen (AID 1963581); also: nearly all actives have a fitted effect of over 45% in size; also: potency is read from the fitted curve at half-maximal effect
# How it was run: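 Counter screen read by CellTiter-Glo luminescence (ATP content, 30 min at room temperature), run in the same wells as the beta-lactamase reporter read. HCT-116 p53RE-bla cells saw compounds for 16 h at 37 C.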
# [11] = target: 5-hydroxytryptamine receptor 2A (Homo sapiens) (UniProt P28223); experiment: 5-hydroxytryptamine receptor 2A (HTR2A) small molecule antagonists, cell-based qHTS assay (AID 1963586); also: nearly all actives have a fitted effect of over 45% in size
# Sequence of 5-hydroxytryptamine receptor 2A (Homo sapiens) (P28223 whole entry, looked up): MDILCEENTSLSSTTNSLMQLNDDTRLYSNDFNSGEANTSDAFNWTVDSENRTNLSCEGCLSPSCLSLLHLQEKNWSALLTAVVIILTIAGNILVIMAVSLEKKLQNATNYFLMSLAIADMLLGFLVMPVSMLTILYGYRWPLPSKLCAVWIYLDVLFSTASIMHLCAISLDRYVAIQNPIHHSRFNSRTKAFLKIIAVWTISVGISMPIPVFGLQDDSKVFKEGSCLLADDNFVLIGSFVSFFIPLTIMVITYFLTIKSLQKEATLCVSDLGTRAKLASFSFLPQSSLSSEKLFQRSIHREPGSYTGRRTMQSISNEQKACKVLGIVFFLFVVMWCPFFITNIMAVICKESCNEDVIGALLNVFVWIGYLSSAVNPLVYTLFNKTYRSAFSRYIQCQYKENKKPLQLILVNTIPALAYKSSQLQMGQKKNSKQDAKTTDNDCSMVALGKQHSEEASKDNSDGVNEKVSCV
# How it was run: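 CHO cells stably expressing human HTR2A were plated for 18 h at 37 C, then loaded with calcium dye for 1 h. Compounds were preincubated 5 min at room temperature before DOI (4 nM solution) was added. Kinetic fluorescence was read for 3 min.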
# [12] = target: 5-hydroxytryptamine receptor 2A (Homo sapiens) (UniProt P28223); experiment: 5-hydroxytryptamine receptor 2A (HTR2A) small molecule agonists, cell-based qHTS assay (AID 1963587); also: nearly all actives have a fitted effect of over 30% in size; also: potency is read from the fitted curve at half-maximal effect
# How it was run: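 HTR2A-CHO cells, plated 18 h at 37 C/5% CO2, dye-loaded 1 h at 37 C; compounds in DMSO added by pin tool (agonist mode). Intracellular calcium flux read as kinetic fluorescence on FDSS over 2 min at 1 s intervals.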
# [13] = target: Muscarinic acetylcholine receptor M1 (Homo sapiens) (UniProt P11229); experiment: Cholinergic receptor muscarinic 1 (CHRM1) small molecule antagonists, cell-based qHTS assay (AID 1963588); also: nearly all actives have a fitted effect of over 40% in size
# Sequence of Muscarinic acetylcholine receptor M1 (Homo sapiens) (P11229 whole entry, looked up): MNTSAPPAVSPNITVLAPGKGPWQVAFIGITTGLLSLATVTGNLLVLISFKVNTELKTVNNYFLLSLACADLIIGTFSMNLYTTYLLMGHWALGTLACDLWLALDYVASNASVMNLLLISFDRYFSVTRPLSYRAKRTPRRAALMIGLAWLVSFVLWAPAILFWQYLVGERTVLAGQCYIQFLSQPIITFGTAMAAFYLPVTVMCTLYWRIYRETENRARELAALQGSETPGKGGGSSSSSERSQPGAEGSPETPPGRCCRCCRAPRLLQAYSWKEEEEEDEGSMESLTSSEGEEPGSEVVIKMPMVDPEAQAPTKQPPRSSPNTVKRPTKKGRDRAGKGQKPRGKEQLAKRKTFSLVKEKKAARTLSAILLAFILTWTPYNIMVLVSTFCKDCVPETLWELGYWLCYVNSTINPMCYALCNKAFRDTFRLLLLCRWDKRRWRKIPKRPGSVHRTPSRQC
# How it was run: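 Compounds were tested at 15 concentrations in three independent runs. Dye-loaded CHRM1-CHO cells were exposed 5 min at room temperature before stimulation by acetylcholine added at 50nM. Intracellular calcium was read kinetically on FDSS for 3 min.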
# [14] = target: Muscarinic acetylcholine receptor M1 (Homo sapiens) (UniProt P11229); experiment: Cholinergic receptor muscarinic 1 (CHRM1) small molecule agonists, cell-based qHTS assay (AID 1963589); also: nearly all actives have a fitted effect of over 35% in size
# How it was run: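 Agonist-mode calcium-flux screen: compounds at 15 concentrations, three independent runs, were pin-transferred onto dye-loaded human CHRM1-CHO cells. Fluorescence was then recorded kinetically every second over minutes.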
# [15] = cAMP Responsive Elements (CRE) small molecule antagonists, cell-based qHTS assay (AID 1963591; active = well fitted inhibition curve with a large enough effect in the signal ratio in the repeat runs, not every such curve was filed as active; the % refers to the signal ratio)
# How it was run: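 Antagonist mode: compounds are added alongside the adenylyl cyclase activator NKH477 (0.25 uM final) to CRE-bla HEK293T cells for 3 h. LiveBLAzer FRET substrate, 2 h at room temperature, reports bla expression.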
# [16] = target: Beta-2 adrenergic receptor (Homo sapiens) (UniProt P07550); experiment: Adrenergic beta2 receptor (ADRB2) small molecule antagonists, cell-based qHTS assay (AID 1963592); also: series mostly up to about 92 µM; nearly all actives have a fitted effect of over 50% in size
# Sequence of Beta-2 adrenergic receptor (Homo sapiens) (P07550 whole entry, looked up): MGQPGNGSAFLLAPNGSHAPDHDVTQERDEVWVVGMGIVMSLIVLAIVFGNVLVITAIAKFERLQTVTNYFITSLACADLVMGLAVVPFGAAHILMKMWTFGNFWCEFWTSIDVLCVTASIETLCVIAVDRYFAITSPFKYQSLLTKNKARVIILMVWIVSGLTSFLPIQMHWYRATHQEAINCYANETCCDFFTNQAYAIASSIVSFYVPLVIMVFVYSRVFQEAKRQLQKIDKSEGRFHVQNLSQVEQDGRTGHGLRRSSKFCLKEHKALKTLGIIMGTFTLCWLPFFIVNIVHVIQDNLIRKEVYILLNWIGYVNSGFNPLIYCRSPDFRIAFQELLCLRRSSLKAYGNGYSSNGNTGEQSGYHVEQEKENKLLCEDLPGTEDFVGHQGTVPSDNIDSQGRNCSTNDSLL
# How it was run: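 Assay format: CHO-ADRB2 cells, 18-20hr seeding at 37C/5% CO2, then compound plus 1nM isoproterenol agonist mix for 0.5hr RT. Homogeneous time-resolved fluorescence cAMP detection after 1hr, expressed as 665/615 nm ratio.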
# [17] = target: D(2) dopamine receptor (Homo sapiens) (UniProt P14416); experiment: Dopamine D2 receptor (DRD2) small molecule agonists, cell-based qHTS assay (AID 1963594); also: nearly all actives have a fitted effect of over 35% in size
# Sequence of D(2) dopamine receptor (Homo sapiens) (P14416 whole entry, looked up): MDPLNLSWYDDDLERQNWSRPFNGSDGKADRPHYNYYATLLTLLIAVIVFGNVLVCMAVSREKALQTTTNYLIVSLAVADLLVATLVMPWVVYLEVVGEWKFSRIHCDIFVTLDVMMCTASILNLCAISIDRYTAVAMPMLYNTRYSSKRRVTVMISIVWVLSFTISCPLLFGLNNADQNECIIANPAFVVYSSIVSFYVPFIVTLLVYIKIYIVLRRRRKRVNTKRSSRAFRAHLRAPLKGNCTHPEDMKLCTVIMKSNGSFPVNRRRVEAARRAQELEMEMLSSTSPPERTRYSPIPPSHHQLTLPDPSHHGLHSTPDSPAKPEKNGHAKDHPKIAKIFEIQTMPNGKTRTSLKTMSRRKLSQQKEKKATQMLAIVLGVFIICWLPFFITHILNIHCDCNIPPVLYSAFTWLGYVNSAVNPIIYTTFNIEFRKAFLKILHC
# How it was run: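 HEK293 cells stably expressing DRD2 were cultured 24 h at 37 C, then given Ro20-1724 (0.1 mM final) and compounds for 10 min at room temperature. NKH477 (200nM) was then added for 30 min. cAMP was read by HTRF.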
# [18] = target: D(2) dopamine receptor (Homo sapiens) (UniProt P14416); experiment: Dopamine D2 receptor (DRD2) small molecule antagonists, cell-based qHTS assay (AID 1963595; active = well fitted inhibition curve with a large enough effect in the signal ratio in the repeat runs, with a control signal flat; the % refers to the signal ratio; also: potency is read from the fitted curve at half-maximal effect)
# How it was run: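 Antagonism was scored as restored cAMP in HEK293-DRD2 cells. These cells were stimulated with 200 nM NKH477 and 12 nM quinpirole for 30 min at room temperature, in the presence of 0.1 mM Ro20-1724.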
# [19] = cAMP Responsive Elements (CRE) small molecule agonists, cell-based qHTS assay (AID 1963590)
# How it was run: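 Agonist mode: compound added to CRE-bla HEK 293T cells (2,000/well, 18 h after plating) for 3 h at 37 C/5% CO2. Reporter activity detected via FRET beta-lactamase substrate, 2 h room-temperature loading.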
Compound,Potency [1],Potency [2],Potency [3],outcome [4],outcome [5],Potency [6],Potency [7],Potency [8],Potency [9],Potency [10],Potency [11],Potency [12],Potency [13],Potency [14],Potency [15],Potency [16],Potency [17],Potency [18],Potency [19]
CC1=C(C)C(=O)C(CCCCC#CCCCC#CCO)=C(C)C1=O,inactive,29.8 µM (active),inactive,inactive,inactive,inactive,inactive,inactive,inactive,inactive,inactive,inactive,inactive,inactive,inactive,inactive,inactive,inactive,–
COc1cc2c(cc1OC)C(C(C(=O)N(CCc1ccc(OC)c(OC)c1OC)CCc1ccc(OC)c(OC)c1OC)c1ccccc1)=NCC2 (configuration not stated),inactive,inactive,inactive,inactive,inactive,inactive,inactive,inactive,inactive,inactive,inactive,12 µM (active),inactive,inactive,–,–,inactive,–,–
CCCCCCCC[P+](CCCCCCCC)(CCCCCCCC)CCCCCCCC,4.83 µM (active),inactive,inactive,inactive,inactive,inactive,inactive,8.09 µM (active),20.3 µM (active),2.56 µM (active),inactive,24.4 µM (active),inactive,inactive,–,inactive,inactive,13.6 µM (active),–
C/C=C/C=C/CCCCCCCO,inactive,68.6 µM (active),inactive,inactive,inactive,inactive,inactive,inactive,inactive,inactive,inactive,inactive,inactive,inactive,–,inactive,inactive,–,–
O=CN1CCOCC1,inactive,inactive,inactive,inactive,inactive,inactive,inactive,inactive,inactive,inactive,inactive,inactive,inactive,inactive,inactive,inactive,–,inactive,inactive
OCCSc1ccccc1,inactive,inactive,inactive,inactive,inactive,inactive,inactive,inactive,inactive,inactive,inactive,inactive,inactive,inactive,–,inactive,inactive,inactive,inactive
